CtBP-E1A inh: blocks the CtBP interaction with E1A; activity change, % (test concentration not listed); hit rate 0.49% among 340,000; AlphaScreen GST-E1A/His-CtBP binding, 1536-well; active compounds read low; AID 651724; in the data active = activity change below about -65%; inconclusive = mostly about -30% to -63%
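AlphaScreen with 125 nM GST-E1A and 125 nM His-CtBP (5X stocks) in Tris pH 8.0, 300 mM NaCl, BSA, Tween 20, TCEP. Compounds preincubated 2 h at 37 deg C, then glutathione donor/nickel acceptor beads added for 1 h at 37 deg C in dark.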
Six1-Eya2 blk: inhibitors of human Six1/Eya2 interaction | Q15475+O00167 | AlphaScreen GST-Six1/His-Eya2 binding, biochemical; active compounds read low | activity change, % (test concentration not listed) | hit rate 0.56% among 360,000; in the data active = activity change below about -65%; inconclusive = mostly about -30% to -63%
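GST-Six1 + His-Eya2 (5X stock: 250/500 nM); Tris pH 8.0, 300 mM NaCl, 0.05% BSA, 0.02% Tween 20; GSH donor/Ni acceptor beads; 1 h 37 °C dark; AlphaScreen readout.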
VP16 counter: inhibits Gal4-VP16 luciferase reporter, ROR gamma counter-screen | hit rate 3.5% among 310,000 | Drosophila S2 Gal4-VP16 UAS-luciferase, luminescence, 20 h | Potency, µM (top dose mostly 53.6 µM), actives largely listed as inhibitors;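 also: Gal4-VP16 expression switched on by copper sulfate through the metallothionein promoter; nearly all actives have a fitted effect of over 50% in size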
PKM2 act: increases activity of human pyruvate kinase M2; Potency, µM (top dose mostly 57.5 µM), actives largely listed as activators; purified PKM2, Kinase-Glo ATP luminescence, activation; response scale: 0% is enzyme alone, no compound; P14618; hit rate 0.34% among 260,000; also: nearly all actives have a fitted effect of over 55% in size
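Kinase-Glo luminescence reports ATP generated from ADP (0.1 mM) and PEP (0.5 mM) by purified hPK-M2 after 1 h at room temperature, pH 7.2 imidazole buffer; intermediate enzyme activity allows detecting inhibitors and activators.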
RORgamma inh: blocks mouse ROR gamma transcriptional activity | Drosophila S2 Gal4-RORgamma UAS-luciferase reporter, 20 h | AID 2551 | Potency, µM (titrated, usually from 53.6 µM), actives largely listed as inhibitors | P51450 | hit rate 5.4% among 310,000; also: nearly all actives have a fitted effect of over 60% in size
Target sequence (P51450 whole entry, looked up, the tested form may be a part): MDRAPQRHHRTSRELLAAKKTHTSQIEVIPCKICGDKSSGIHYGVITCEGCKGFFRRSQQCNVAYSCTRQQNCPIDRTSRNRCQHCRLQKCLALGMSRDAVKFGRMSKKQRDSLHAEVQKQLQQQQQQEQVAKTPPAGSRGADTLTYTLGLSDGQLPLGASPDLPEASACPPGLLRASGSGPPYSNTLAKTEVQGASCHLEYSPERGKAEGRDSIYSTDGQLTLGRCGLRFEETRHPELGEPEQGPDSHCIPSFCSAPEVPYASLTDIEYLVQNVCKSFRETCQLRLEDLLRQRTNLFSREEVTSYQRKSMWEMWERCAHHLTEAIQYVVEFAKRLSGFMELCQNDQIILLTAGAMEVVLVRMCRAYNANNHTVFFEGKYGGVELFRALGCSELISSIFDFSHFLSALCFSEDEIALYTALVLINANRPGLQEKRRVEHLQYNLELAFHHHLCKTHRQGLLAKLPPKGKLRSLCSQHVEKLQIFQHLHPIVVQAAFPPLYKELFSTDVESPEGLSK
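Compounds are pin-transferred onto Drosophila Schneider cells expressing a copper-inducible Gal4–ROR gamma transactivation domain fusion. After 1 hr, copper sulfate is added to 700 uM final; luciferase is read 20 hr later.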
Numbers stand for hits; - = inactive; ? = inconclusive; . = no result shown. A selection: hits, their analogues and other compounds. The true share with any hit is near 5.6%. Unless noted, calls follow the shape of the dose curve; as a rule, active = well fitted curve in the direction sought with a large enough effect; inconclusive = small, poorly fitted or top-dose-only effect, or another doubt; inactive = no such curve, though single readings can be large; an effect the other way counts as inactive or inconclusive.

SMILES	CtBP-E1A inh	Six1-Eya2 blk	VP16 counter	PKM2 act	RORgamma inh
CCOc1ccc(-c2nnc(-c3ccncc3)o2)cc1	-	-	?	-	13µM
Cc1cccc(-n2cc(-c3ccccc3)[nH]c2=S)c1	-	-	7.08µM	.	2.51µM
CC(C)Nc1nc(NC(N)=S)nc(NC(C)(C)C)n1	-	-	?	-	11µM
Cc1nc2ccc(NC(=O)CCC3CCCC3)cc2s1	-	-	-	-	-
COc1cccc(/C=C2\SC(=S)N(CCCC(=O)NC3=NCCS3)C2=O)c1	?	-	0.71µM	-	0.56µM
COc1ccc(OCc2csc(N)n2)cc1	-	-	-	-	-
O=C(O)c1ccc(-c2nnn(Cc3cccc(C(F)(F)F)c3)n2)cc1	.	-	-	-	-
O=C(NC(=S)NNC(=O)c1cc2ccccc2cc1O)c1ccco1	-93.9	-91.4	-	-	?
CCc1nnc(NC(=O)CN2CCN(c3nc(-c4ccccc4)cs3)CC2)s1	-	-	?	-	11.2µM
CC(/C=C1\SC(=S)N(CCC(=O)Nc2ccc(O)cc2)C1=O)=C\c1ccccc1	-	-	14µM	-	14µM
C(=N\NC1=Nc2cccc3cccc1c23)/c1ccccn1	.	?	.	-	0.0398µM
Cc1cc(=O)oc2cc(NC(=O)C(C)N3C(=O)C4CCCCC4C3=O)ccc12 (stereo not drawn)	-	-	.	.	.
COc1cccc(/C=N/NC(=O)CNC(=O)C(c2ccccc2)c2ccccc2)c1O	?	?	?	.	1.8µM
Cc1occc1C(=O)NNC(=O)c1ccccc1Br	-	-	-	-	-
Cc1cc(C)n(-c2ccc3cccc(NS(C)(=O)=O)c3n2)n1	-	-	?	-	4.47µM
CC(C)Cn1c(SCC(=O)Nc2cccc(S(N)(=O)=O)c2)nc2ccccc2c1=O	-	-	-	.	10µM
CC(C)C(=O)NCCc1nc2ccccc2n1CCc1ccccc1	-	-	-	-	-
CCNC(=S)NNc1ccccc1	-	-	3.98µM	-	0.708µM
CCOc1ccc(N(CC(=O)Nc2ccc(OC)cc2OC)S(=O)(=O)c2c(C)[nH]c(=O)[nH]c2=O)cc1	-92	-85	-	.	-
Cc1ccc(SC2CC(=O)N(c3ccc4c(c3)OCCO4)C2=O)cc1 (stereo not drawn)	-	-	?	-	-
COc1ccc(S(=O)(=O)NCc2cc(-c3ccccc3Cl)no2)cc1	-	-	-	-	-
CN1CCN(c2ccc(-c3cccc(NC(=O)COc4ccc(Cl)cc4)c3)nn2)CC1	-	-	.	.	.
COc1ccc(/C=C/C(=O)N(Cc2cccs2)C2CCS(=O)(=O)C2)cc1 (stereo not drawn)	-	-	-	-	-
CC1(c2ccccc2)NC(=O)N(CC(=O)Nc2ccccc2N2CCCCC2)C1=O (stereo not drawn)	-	-	.	.	.
O=C(Nc1ccc(S(=O)(=O)Nc2ncccn2)cc1)c1ccc(S(=O)(=O)N2CCCC2)cc1	-	-	-	-	12.6µM
SMILES	CtBP-E1A inh	Six1-Eya2 blk	VP16 counter	PKM2 act	RORgamma inh
CC1=CSC2=NC(=O)/C(=C\c3cccn3-c3ccc([N+](=O)[O-])cc3)C(=N)N12	-	-	3.2µM	-	?
COc1cccc(-c2cncnc2NCc2cccs2)c1	.	.	-	.	-
COCCN(C(=O)Cc1cccs1)C(C(=O)NCc1ccc(OC)cc1)c1ccc(C)cc1 (stereo not drawn)	-	-	-	-	-
O=C1C2CCCN2C(c2ccc(Cl)cc2)N1c1nccs1 (stereo not drawn)	-	-	-	-	12.6µM
Cc1cc(-c2nc3ccccc3[nH]2)ccc1N	-	-	?	-	?
Cc1ccc(C(=O)NC(=S)NCCCN2CCOCC2)cc1	-	-	-	-	17.8µM
CC(=O)Nc1ccc(NC(=O)CSc2ccc3nnc(-c4cccnc4)n3n2)cc1	-	-	-	-	-
CN1CCN(c2ccc(-c3cccc(NC(=O)COc4ccccc4)c3)nn2)CC1	-	-	.	.	.
O=c1[nH]c(N/N=C\c2ccc(F)cc2)nc2ccccc12	-	-	-	-	10µM
Cc1ccccc1-c1cc(Nc2ccc(F)cc2)ncn1	.	.	-	.	-
COc1ccc(CNC(=O)CS(=O)Cc2nc(-c3ccc(C)cc3)oc2C)cc1 (stereo not drawn)	-	-	-	-	13µM
COc1ccc(C(=O)NC(=S)N(C)Cc2ccccc2)cc1Br	-	-	0.71µM	-	0.4µM
CCN(CC)c1ccc2c(c1)CCCN2	.	.	?	-	2.8µM
Cc1cccc2sc(NNC(=O)C3COc4ccccc4O3)nc12 (stereo not drawn)	-	-	11µM	-	6.3µM
CC(C)(C)c1ccc(O)c(N=Cc2cc(Br)ccc2O)c1	.	-	?	?	10µM
CCCc1ncc(C(O)(c2ccccc2)c2ccccc2)n1C	-	-	-	-	14µM
Cc1cc(NC(=O)Nc2cc(F)ccc2F)no1	.	-	-	-	-
Nc1nc(-c2ccco2)nn1S(=O)(=O)c1ccc(Cl)cc1	-	-	-	-	-
CCOC(=O)c1c(-c2ccccc2)csc1NC(=S)NC	-	-	1µM	-	?
CCC1(c2ccccc2)NC(=O)N(CC(=O)N2CC(=O)Nc3ccccc32)C1=O (stereo not drawn)	-	-	.	.	.
CC(=O)Nc1ccc(C(=S)NCCCO)cc1	-	?	-	-	?
O=C(O)CC(NC(=S)NCc1ccccc1)C(=O)O (stereo not drawn)	-	-	11.2µM	-	15.8µM
Cc1ccc2nc(CCCc3nc4ccc(C)cc4[nH]3)[nH]c2c1	-	-	-	-	-
C/C(=N\NC(=O)COc1cccc(C)c1)c1ccc2ccccc2c1O	-	-	3.98µM	.	4.47µM
O=C(NC(=S)Nc1nc2c(s1)CCCC2)c1ccccc1	-	-	0.63µM	-	0.56µM
SMILES	CtBP-E1A inh	Six1-Eya2 blk	VP16 counter	PKM2 act	RORgamma inh
N#Cc1ccc(NC(=S)/N=C(\N)c2ccccc2)cc1	-	-	.	.	.
CCOc1ccc(OCC(=O)OCC(=O)N2CCN(S(=O)(=O)c3ccc(C)cc3C)CC2)cc1	-	-	.	.	.
Cc1ccccc1C(=O)Nc1ccc2c(C#N)c3nc4ccccc4nc3n2c1	-71	?	-	-	-
Cc1ccc([N+](=O)[O-])cc1S(=O)(=O)Nc1ccccn1	-	-	-	-	-
CCCCOCCCNC(=O)C[C@@H]1C[C@@]2(C(=O)OCC)CCCC=C2N(CCc2ccc(OC)c(OC)c2)C1=O	-	-	.	.	.
CNc1cc(C)nc(N2CCOCC2)n1	.	-	-	-	-
Cn1c(N)c(C(=O)COC(=O)COc2ccc(Cl)cc2Cl)c(=O)n(C)c1=O	-	-	.	.	.

High-throughput results (PubChem BioAssay)
